These results are taken from PubChem BioAssay.

Experiment [1] in a line: compounds binding Alexa647 anti-His antibody – biochemical, small-molecule microarray, 635 nm fluorescence, artefact control for SMM control protein annotation, primary screen (AID 1128).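 Further: score merges feature fluorescence with signal-to-noise for each printed compound spot.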 Particulars: higher = more signal.
The subject of experiment [2] is Human papillomavirus type 1a E7 protein (residues 1-88). The experiment is described as follows: HPV1a E7 small-molecule binders, primary screen, biochemical, small-molecule microarray, residues 1-88, 635 nm (AID 1129). Particulars: small-molecule microarray binding, fluorescence 635 nm; higher = more signal.
The target in experiment [3] is Focal adhesion kinase 1 (Homo sapiens) (UniProt Q05397). In words: PTK2 protein binding on printed compound slides – biochemical, small-molecule microarray, 635/667 nm fluorescence, BSA, DTT, primary screen (AID 1130).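 Further: composite of spot emission at 667 nm and signal to noise over triplicate slides.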 Particulars: 635 nm fluorescence, higher = more signal.
Focal adhesion kinase 1 (Homo sapiens), sequence (Q05397 whole entry, looked up): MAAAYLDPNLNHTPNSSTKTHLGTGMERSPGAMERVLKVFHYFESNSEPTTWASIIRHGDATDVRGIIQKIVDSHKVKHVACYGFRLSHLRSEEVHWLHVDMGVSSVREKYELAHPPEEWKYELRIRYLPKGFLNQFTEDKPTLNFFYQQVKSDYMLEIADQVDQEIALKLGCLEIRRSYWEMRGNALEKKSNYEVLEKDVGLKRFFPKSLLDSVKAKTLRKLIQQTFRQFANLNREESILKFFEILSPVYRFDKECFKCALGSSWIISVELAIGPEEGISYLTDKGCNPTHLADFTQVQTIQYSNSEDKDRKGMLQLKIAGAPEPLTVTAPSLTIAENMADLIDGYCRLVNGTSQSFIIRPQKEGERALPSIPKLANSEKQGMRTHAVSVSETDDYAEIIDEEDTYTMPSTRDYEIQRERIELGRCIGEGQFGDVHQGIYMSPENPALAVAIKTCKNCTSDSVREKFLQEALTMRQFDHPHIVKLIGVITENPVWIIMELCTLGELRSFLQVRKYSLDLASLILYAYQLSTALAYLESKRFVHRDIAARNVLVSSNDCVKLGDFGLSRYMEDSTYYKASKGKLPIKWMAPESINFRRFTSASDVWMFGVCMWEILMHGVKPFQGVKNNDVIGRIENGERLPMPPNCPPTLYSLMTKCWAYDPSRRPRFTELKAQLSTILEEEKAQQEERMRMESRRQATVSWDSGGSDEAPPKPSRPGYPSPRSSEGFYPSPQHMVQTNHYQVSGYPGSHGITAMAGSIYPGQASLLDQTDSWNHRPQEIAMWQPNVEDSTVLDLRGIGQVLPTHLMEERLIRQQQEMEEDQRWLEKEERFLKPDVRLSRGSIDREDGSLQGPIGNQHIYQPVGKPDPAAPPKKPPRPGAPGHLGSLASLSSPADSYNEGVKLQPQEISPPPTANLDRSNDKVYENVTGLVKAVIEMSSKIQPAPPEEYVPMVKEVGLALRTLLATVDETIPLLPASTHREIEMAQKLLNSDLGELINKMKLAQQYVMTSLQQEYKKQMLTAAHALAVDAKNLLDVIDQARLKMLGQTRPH
Experiment [4] has as its system Fibrinogen (Alexa647-labelled). The experiment is described as follows: Alexa647-fibrinogen binding to printed small molecules – biochemical, small-molecule microarray, 635/667 nm fluorescence, artefact control for SMM control-protein annotation, profiling panel (AID 1131).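 Further: z-score merges 667 nm fluorescence with per-spot signal-to-noise over triplicate slides.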 The note with it: fibrinogen-A647 binding fluorescence, higher = more signal.
Experiment [5] deals with Follistatin (Homo sapiens) (UniProt P19883). In words: FST protein binding to printed compounds – biochemical, small-molecule microarray, 635/667 nm fluorescence, primary screen (AID 1132). Particulars: 635 nm fluorescence, higher = more signal.
Follistatin (Homo sapiens), sequence (P19883 whole entry, looked up): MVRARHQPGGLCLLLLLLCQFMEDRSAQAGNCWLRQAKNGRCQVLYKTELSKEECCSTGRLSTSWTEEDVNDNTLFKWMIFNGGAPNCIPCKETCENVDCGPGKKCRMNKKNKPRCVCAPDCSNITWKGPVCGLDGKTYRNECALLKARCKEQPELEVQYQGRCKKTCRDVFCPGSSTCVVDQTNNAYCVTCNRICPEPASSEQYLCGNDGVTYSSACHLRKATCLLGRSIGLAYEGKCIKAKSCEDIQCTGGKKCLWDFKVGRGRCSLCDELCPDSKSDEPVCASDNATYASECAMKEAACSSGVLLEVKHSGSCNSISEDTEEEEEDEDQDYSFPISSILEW
In experiment [6] the target is Fibroblast growth factor 2 (Homo sapiens) (UniProt P09038). In words: basic fibroblast growth factor binding to printed compounds – biochemical, small-molecule microarray, 635/667 nm fluorescence, primary screen (AID 1133). Particulars: FGF2, fluorescence 635/667, higher = more signal.
Fibroblast growth factor 2 (Homo sapiens), sequence (P09038 whole entry, looked up): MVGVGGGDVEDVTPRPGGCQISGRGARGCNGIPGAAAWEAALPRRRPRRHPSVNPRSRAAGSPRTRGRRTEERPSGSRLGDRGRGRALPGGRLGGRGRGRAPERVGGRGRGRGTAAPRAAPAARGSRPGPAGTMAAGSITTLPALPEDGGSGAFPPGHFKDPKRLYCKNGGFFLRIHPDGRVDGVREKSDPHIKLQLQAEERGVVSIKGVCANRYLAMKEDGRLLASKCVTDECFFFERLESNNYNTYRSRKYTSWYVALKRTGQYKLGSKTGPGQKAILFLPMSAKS
Experiment [7] can be described thus: JC-1 mitochondrial potential readout, lung cancer cells – cell-based, A549, JC-1 fluorescence, basal, 24 h, 100 nL, profiling panel (AID 1138).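 Further: A549 lung adenocarcinoma cells under basal conditions with no added stimulus; test concentration not given here.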 The note with it: higher = more signal.
Experiment [8] concerns Lefty1. The experiment is described as follows: Lefty1 protein binding to printed compounds – biochemical, small-molecule microarray, 635/667 nm fluorescence, primary screen (AID 1139). The note with it: fluorescence 635/667, higher = more signal.
Experiment [9] has as its system wheat germ agglutinin (Triticum aestivum), Alexa647-labelled. In words: Alexa647-WGA lectin binding to printed small molecules – biochemical, small-molecule microarray, 635/667 nm fluorescence, artefact control for SMM control-protein annotation, profiling panel (AID 1140).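 Further: score merges 667 nm feature emission with signal to noise over triplicate slides.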 The note with it: WGA-A647 binding, 635 nm fluorescence, higher = more signal.
Experiment [10] concerns the target Luciferin 4-monooxygenase (Photinus pyralis) (UniProt P08659). In words: inhibition of purified Photinus pyralis luciferase – biochemical, luminescence, purified enzyme, 2006 set, primary screen (AID 1141).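 Further: cell-free assay with purified firefly luciferase at 100 ng per well in PBS; test concentration not given here.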 The note with it: purified firefly luciferase, SteadyGlo luminescence, 30 min; higher = more signal, called active from +8 up or from −8 down.
For experiment [11], the system named is Wnt5a (protein binding on small-molecule microarray). In words: small molecules binding Wnt5a protein – biophysical, small-molecule microarray, 635/667 nm fluorescence, primary screen (AID 1142).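 Further: fluorescence read at 667 nm with signal to noise per printed feature.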 The note with it: 635 nm fluorescence, higher = more signal.
Experiment [12] is described as follows: ATP-based viability of Huh7 replicon cells – cell-based, CellTiter-Glo luminescence, basal, 48 h, cytotoxicity control for HCV replication inhibitor project, primary screen (AID 1143).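 Further: Huh7 hepatoma cells carrying a hepatitis C replication reporter with no stimulus; test concentration not given here.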 Particulars: higher = more signal, called active from +8 up or from −8 down. (In general: In antiviral work, replicon cells carry a viral genome segment that copies itself.)
Experiment [13] in a line: Pseudomonas biofilm growth suppression – PAO1 strain, BacTiter-Glo luminescence, LB-PBS, primary screen (AID 1144). The note with it: P. aeruginosa PAO1 biofilm, 12 h, higher = more signal.
A short description of experiment [14]: basal CRE-LacZ reporter activity in PC12 – cell-based, unstimulated, primary screen (AID 1145). The note with it: no forskolin, luminescence, 4.5 h, higher = more signal, called active from +8 up or from −8 down.
Experiment [15] in a line: forskolin-driven CRE-LacZ activity in PC12 – cell-based, CRE-LacZ reporter, forskolin-stimulated, primary screen (AID 1146).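 Further: PC12 cells with 6xCRE LacZ reporter stimulated by forskolin 10 µM; beta-galactosidase reporter signal reflecting CREB driven transcription.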 Particulars: luminescence, 4.5 h, higher = more signal, called active from +8 up or from −8 down.
For experiment [16], the target named is Streptavidin (Streptomyces avidinii) (UniProt P22629). The experiment is described as follows: compounds binding control protein streptavidin – biophysical, small-molecule microarray, 635/667 nm fluorescence, artefact control for SMM compound annotation, primary screen (AID 1147).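 Further: signal reflects streptavidin binding to arrayed compounds as a control protein.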 Particulars: higher = more signal.
Streptavidin (Streptomyces avidinii), sequence (P22629 whole entry, looked up): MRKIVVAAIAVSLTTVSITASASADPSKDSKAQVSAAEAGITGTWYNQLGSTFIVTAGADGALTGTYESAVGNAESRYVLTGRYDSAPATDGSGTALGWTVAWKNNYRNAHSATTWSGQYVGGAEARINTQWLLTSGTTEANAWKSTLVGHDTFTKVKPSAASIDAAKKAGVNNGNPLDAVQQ
The nature of experiment [17]: probe aInhba binding on compound microarray – biochemical, small-molecule microarray, 635/667 nm fluorescence, primary screen (AID 1148).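 Further: score merges 667nm spot fluorescence with signal-to-noise for antibody binding to printed compounds.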 Particulars: higher = more signal.
Experiment [18] concerns the target Torsin-1A (Homo sapiens) (UniProt O14656). In words: TOR1A wild-type binding on microarray – cell lysate, small-molecule microarray, lysate, 635/667 nm, primary screen (AID 1149). The note with it: COS7 hTOR1A-WT lysate, 635 nm fluorescence, higher = more signal.
Experiment [19] has the same target. The experiment is described as follows: torsin A mutant lysate binding on microarrays – cell lysate, small-molecule microarray, COS7 lysate, 635/667 nm fluorescence, primary screen (AID 1150).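 Further: score pools 667 nm emission and signal to noise measuring lysate protein binding.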 Particulars: COS7 hTOR1A mutant lysate, 635 nm fluorescence, higher = more signal.
Experiment [20] has as its system Sonic hedgehog protein (Shh). The experiment is described as follows: Sonic hedgehog microarray binding compounds – biochemical, small-molecule microarray, 635/667 nm fluorescence, primary screen (AID 1151).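 Further: Shh protein binding to compounds spotted on small-molecule microarray slides; score combines spot fluorescence intensity with signal-to-noise across triplicate slides.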 The note with it: 635 nm fluorescence, higher = more signal.

Active and inactive are the calls of the source. Unless noted, how the calls were made is not given here.

Luciferin 4-monooxygenase (Photinus pyralis), sequence (P08659 whole entry, looked up): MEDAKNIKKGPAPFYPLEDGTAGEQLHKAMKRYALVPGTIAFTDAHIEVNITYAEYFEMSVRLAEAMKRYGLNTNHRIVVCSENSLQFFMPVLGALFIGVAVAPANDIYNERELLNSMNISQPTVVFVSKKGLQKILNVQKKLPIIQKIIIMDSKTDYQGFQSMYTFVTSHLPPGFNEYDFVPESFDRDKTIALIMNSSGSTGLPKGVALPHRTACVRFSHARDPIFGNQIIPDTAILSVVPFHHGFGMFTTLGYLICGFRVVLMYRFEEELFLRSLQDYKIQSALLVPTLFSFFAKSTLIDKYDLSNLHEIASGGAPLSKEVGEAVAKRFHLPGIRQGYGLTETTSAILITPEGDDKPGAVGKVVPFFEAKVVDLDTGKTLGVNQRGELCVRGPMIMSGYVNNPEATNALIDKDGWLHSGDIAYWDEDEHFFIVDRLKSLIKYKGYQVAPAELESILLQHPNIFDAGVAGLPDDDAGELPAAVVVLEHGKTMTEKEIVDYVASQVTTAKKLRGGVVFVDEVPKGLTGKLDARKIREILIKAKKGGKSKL
Torsin-1A (Homo sapiens), sequence (O14656 whole entry, looked up): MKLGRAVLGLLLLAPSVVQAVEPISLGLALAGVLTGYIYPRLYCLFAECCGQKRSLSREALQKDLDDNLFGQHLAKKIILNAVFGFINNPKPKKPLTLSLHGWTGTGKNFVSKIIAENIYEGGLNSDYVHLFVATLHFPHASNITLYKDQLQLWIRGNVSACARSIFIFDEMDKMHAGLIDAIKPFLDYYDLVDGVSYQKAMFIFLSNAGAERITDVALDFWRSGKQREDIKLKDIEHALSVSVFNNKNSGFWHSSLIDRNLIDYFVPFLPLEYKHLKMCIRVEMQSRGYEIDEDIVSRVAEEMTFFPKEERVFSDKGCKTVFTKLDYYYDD

Turning to `COCCOC(=O)N1C(=O)[C@@]2(c3cc(C#CCC(C(=O)OC)C(=O)OC)ccc31)[C@H](C(=O)N1CCc3cc(OC)c(OC)cc3C1)[C@H]1C(=O)O[C@H](c3ccccc3)[C@H](c3ccccc3)N1[C@@H]2c1ccc(O)cc1`, the composite z-score was 1.82 in experiment [1]; 1.21 in experiment [2]; 0.221 in experiment [3]; 0.787 in experiment [4]; 1.36 in [5]; 1.59 in experiment [6]. Moreover, the composite z-score was found to be 1.11 in experiment [8]; 1.05 in experiment [9]; 0.44 in experiment [11]; 0.286 in experiment [16]; 0.134 in experiment [17]; 1.32 in [18]. Besides, the composite z-score in experiment [19] came out at 0.864; in [20], 1.9. Moreover, the z-score is -0.132 in [7]; 1.01 (inactive) in experiment [10]; -0.607 (inactive) in [12]; 0.0314 (inactive) in experiment [13]; 0.0653 (inactive) in experiment [14]; -0.572 (inactive) in [15].
For the compound `COc1ccc([Si](C)(C)[C@H]2[C@H](CC(=O)N3Cc4ccccc4C[C@H]3CO)O[C@@]3(C(=O)N(Cc4cccc(N5C(=O)c6cccc7cccc5c67)c4)c4ccccc43)[C@@H]2C)cc1`, the composite z-score in experiment [1] was 0.577; in experiment [2], 1.16; in experiment [3] it was 0.463; in [4], -0.0297; in experiment [5], 1.18; in [6], 1.59. The composite z-score was 1.53 in [8]; 0.108 in [9]; 0.862 in [11]; 0.159 in experiment [16]; -0.0107 in experiment [17]; 1.39 in [18]. In addition, the composite z-score was 0.736 in [19] and 2.23 in [20]. Moreover, the z-score is 1.03 in experiment [7]; -1.53 (inactive) in experiment [10]; -4.55 (inactive) in experiment [12]; -0.765 (inactive) in experiment [13]; 11 (active) in [14]; -1.41 (inactive) in [15].
For `COCCOC(=O)N1C(=O)[C@@]2(c3cc(C#CCC(C(=O)OC)C(=O)OC)ccc31)[C@H](C(=O)N1CCCCCCC1)[C@H]1C(=O)O[C@H](c3ccccc3)[C@H](c3ccccc3)N1[C@@H]2c1ccccc1OCCO`, the composite z-score in experiment [1] came to 2.09; in [2], 1.18; in [3], 0.945; in experiment [4] it was 0.775; in experiment [5], 1.45; in experiment [6] it was 1.43. Moreover, the composite z-score in [8] turned out to be 0.884; in experiment [9], 1.46; in experiment [11], 1.21; in experiment [16] it was 2.68; in [17], 1.91; in experiment [18] it was 1.27. Besides, the composite z-score is 1.23 in [19] and 2.06 in experiment [20]. Further, the z-score in [7] was -1.49; in [10], -0.694 (inactive); in [12] it was -5.66 (inactive); in [13], -0.728 (inactive); in experiment [14], -0.475 (inactive); in [15] it was -0.981 (inactive).
With `COc1ccc(NN2C(C(O)c3ccc(OC)cc3)C=CC3C(=O)N(C4CCCCC4)C(=O)C32)cc1` (stereo not given), the composite z-score in experiment [1] was 0.679; in experiment [2] it was 1.18; in experiment [3] it was 0.349; in experiment [4] it was 0.92; in [5], 0.977; in experiment [6] it was -0.0659. Besides, the composite z-score is 0.433 in experiment [8]; 0.701 in experiment [9]; 0.219 in experiment [11]; 0.964 in [16]; -0.0313 in [17]; 0.118 in [18]. Moreover, the values for the composite z-score in [19] and in experiment [20] were 0.202 and 0.0867, respectively. Further, the z-score in experiment [7] is 0.017; in experiment [10] it was 1.25 (inactive); in [12], -0.914 (inactive); in [13], -0.257 (inactive); in experiment [14], -0.163 (inactive); in experiment [15], -0.211 (inactive).
On to `CCN(CC)c1ccc(N2CC=CC34O[C@@H]5C=CCOC(=O)[C@@H]5[C@H]3C(=O)N(CCO)[C@@H]4C2=O)cc1` (stereo not given in full), for which the composite z-score in experiment [1] was -0.305; in experiment [2] it was -0.508; in [3] it was -0.856; in [4], -0.602; in [5], -0.721; in experiment [6], -1.44. In addition, the composite z-score in experiment [8] is -1.35; in experiment [9], -1.38; in experiment [11] it was -0.403; in [16] it was -1.77; in [17], 0.476; in experiment [18], -0.0491. For the same compound, the composite z-score in experiment [19] was -0.669; in experiment [20] it was -0.198. Further, the z-score was 1.41 in [7]; -1.47 (inactive) in experiment [10]; -0.271 (inactive) in experiment [12]; 1.72 (inactive) in experiment [13]; -0.0656 (inactive) in experiment [14]; -0.599 (inactive) in [15].
